PubChem BioAssay (EPA / NIEHS)
The source made the active and inactive calls. The calls were made as follows: active = hit-call score of the fitted dose curve at least 0.9, where 1 is the maximum; inactive = score below 0.9.

Experiments:
[1] = ATG_ISRE_CIS: Attagene CIS-FACTORIAL HepG2 Assay for human Interferon Regulatory Factor 1 (IRF1) binding to an Interferon-Stimulated Response Element (ISRE) (AID 2282948); details: HepG2 ISRE cis-reporter (Attagene), mRNA transcription readout; actives raise or lower the signal
In short: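 Endogenous transcription factor activity read as reporter transcript abundance via RT-PCR and capillary electrophoresis. HepG2 cells transiently transfected, 24 h chemical exposure. Gain or loss fitted against DMSO baseline.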

[2] = ATG_M_32_CIS: Attagene CIS-FACTORIAL HepG2 Assay for M32 Transcription Factor (Internal Marker) (AID 2282949); details: HepG2 Attagene cis-factorial M32 reporter, mRNA; actives raise or lower the signal;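 also: background control marker of the multiplexed CIS panel rather than a real target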
In short: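 Transient MRTU transfection of HepG2; 24 h compound treatment; TriZol RNA, oligo(dT) RT, reporter PCR, 6-FAM primer extension, HpaI cut, CE. Gain/loss of signal vs DMSO.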

[3] = ATG_M_06_CIS: Attagene CIS-FACTORIAL HepG2 Assay for M06 Transcription Factor (Internal Marker) (AID 2282950); details: HepG2 Attagene CIS-FACTORIAL M06 internal marker reporter; actives raise or lower the signal
In short: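 Terse: HepG2, transient MRTU transfection (FuGene 6), 24 h dosing; total RNA, oligo(dT) RT, PCR, FAM label, HpaI cut, capillary electrophoresis; bidirectional fit vs DMSO baseline; background-control endpoint.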

[4] = target: Hypoxia-inducible factor 1-alpha (Homo sapiens) (UniProt Q16665); experiment: ATG_HIF1a_CIS: Attagene CIS-FACTORIAL HepG2 Assay for human Hypoxia Inducible Factor 1 (HIF1A) (AID 2282951); details: HepG2 Attagene cis-factorial HIF1a reporter transcription; actives raise or lower the signal
Sequence of Hypoxia-inducible factor 1-alpha (Homo sapiens) (Q16665 whole entry, looked up): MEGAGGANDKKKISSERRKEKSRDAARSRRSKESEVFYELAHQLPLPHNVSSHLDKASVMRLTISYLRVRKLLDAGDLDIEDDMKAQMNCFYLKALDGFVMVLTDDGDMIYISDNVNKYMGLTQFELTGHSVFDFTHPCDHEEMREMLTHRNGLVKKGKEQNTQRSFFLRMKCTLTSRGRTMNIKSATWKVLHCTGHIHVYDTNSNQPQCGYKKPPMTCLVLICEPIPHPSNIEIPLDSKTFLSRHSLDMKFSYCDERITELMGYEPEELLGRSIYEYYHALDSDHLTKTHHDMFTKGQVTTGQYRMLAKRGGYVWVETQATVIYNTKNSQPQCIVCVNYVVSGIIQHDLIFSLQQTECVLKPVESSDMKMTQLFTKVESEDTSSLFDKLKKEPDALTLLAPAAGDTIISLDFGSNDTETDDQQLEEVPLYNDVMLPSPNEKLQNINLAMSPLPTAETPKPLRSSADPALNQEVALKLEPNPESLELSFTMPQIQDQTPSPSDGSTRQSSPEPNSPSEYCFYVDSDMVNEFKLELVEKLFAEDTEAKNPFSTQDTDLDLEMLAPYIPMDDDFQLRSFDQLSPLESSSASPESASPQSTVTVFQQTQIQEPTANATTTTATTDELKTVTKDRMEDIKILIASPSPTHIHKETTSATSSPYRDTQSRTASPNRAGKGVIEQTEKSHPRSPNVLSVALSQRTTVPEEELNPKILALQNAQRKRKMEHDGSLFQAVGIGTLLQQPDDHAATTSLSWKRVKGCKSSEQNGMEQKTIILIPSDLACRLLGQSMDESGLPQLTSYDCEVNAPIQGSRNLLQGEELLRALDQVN
In short: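 Measures endogenous transcription-factor activity through cis-regulated reporter mRNA in HepG2. Cells dosed 24 h; transcripts quantified by RT-PCR with 6-FAM-labelled products separated by capillary electrophoresis; DMSO serves as negative control.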

[5] = target: Hepatocyte nuclear factor 6 (Homo sapiens) (UniProt Q9UBC0); experiment: ATG_HNF6_CIS: Attagene CIS-FACTORIAL HepG2 Assay for human Hepatocyte Nuclear Factor 6 (HNF6) (AID 2282952); details: HepG2 Attagene cis-factorial HNF6 reporter transcription; actives raise or lower the signal
Sequence of Hepatocyte nuclear factor 6 (Homo sapiens) (Q9UBC0 whole entry, looked up, the tested form may be a part): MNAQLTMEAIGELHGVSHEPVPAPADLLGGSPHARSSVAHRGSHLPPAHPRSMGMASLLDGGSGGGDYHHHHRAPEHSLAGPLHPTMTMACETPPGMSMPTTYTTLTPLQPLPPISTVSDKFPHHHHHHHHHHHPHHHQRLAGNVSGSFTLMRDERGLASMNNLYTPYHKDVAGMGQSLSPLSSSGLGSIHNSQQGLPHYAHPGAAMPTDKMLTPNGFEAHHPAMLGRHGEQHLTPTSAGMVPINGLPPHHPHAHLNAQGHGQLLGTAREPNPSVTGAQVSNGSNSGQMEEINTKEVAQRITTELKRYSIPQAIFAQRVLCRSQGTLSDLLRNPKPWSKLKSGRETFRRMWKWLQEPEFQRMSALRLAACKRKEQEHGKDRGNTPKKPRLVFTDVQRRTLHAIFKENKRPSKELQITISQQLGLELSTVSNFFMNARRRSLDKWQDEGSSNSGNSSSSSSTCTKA
In short: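 First, HepG2 cells were transfected with the multiplexed cis reporter library and dosed with chemical for 24 h. Next, RNA was reverse-transcribed, PCR-amplified and fluorescently labelled. Finally, HpaI-digested fragments were read by capillary electrophoresis.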

[6] = target: Heat shock factor protein 1 (Homo sapiens) (UniProt Q00613); experiment: ATG_HSE_CIS: Attagene CIS-FACTORIAL HepG2 Assay for human Heat Shock Transcription Factor 1 (HSE) (AID 2282953); details: HepG2 HSE cis-reporter, Attagene RNA transcription; actives raise or lower the signal
Sequence of Heat shock factor protein 1 (Homo sapiens) (Q00613 whole entry, looked up, the tested form may be a part): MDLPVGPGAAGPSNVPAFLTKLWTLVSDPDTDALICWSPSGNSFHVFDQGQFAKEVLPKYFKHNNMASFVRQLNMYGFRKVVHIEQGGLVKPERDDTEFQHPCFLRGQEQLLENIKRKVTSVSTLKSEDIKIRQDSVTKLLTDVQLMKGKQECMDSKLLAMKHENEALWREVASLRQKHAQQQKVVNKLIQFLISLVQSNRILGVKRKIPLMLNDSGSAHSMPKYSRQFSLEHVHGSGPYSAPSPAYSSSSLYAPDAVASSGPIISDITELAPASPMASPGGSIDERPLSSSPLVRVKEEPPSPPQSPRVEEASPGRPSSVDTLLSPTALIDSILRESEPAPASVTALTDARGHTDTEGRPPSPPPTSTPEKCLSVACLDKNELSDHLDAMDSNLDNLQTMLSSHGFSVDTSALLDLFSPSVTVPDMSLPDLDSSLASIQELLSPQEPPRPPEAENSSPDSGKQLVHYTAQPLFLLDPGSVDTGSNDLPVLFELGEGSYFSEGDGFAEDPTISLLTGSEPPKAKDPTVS
In short: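 Read-out: fluorescence of reporter-specific RT-PCR fragments separated by capillary electrophoresis. HepG2 carrying transfected cis-element reporter units; 24 h dosing; activity fitted in both directions relative to DMSO baseline.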

[7] = ATG_MRE_CIS: Attagene CIS-FACTORIAL HepG2 Assay for human Metal Responsive Element (MRE) (AID 2282954); details: HepG2 MRE cis-reporter transcription, Attagene multiplex; actives raise or lower the signal
In short: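 Readout: capillary electrophoresis of 6-FAM-labelled, HpaI-digested RT-PCR reporter products. System: HepG2 cells carrying transient multiplexed cis reporters, dosed 24 h. Analysis: bidirectional fit, DMSO baseline.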

[8] = ATG_PBREM_CIS: Attagene CIS-FACTORIAL HepG2 Assay for human Phenobarbital-responsive Enhancer Module (PBREM) (AID 2282955); details: HepG2 PBREM cis-reporter, Attagene multiplexed transcription; actives raise or lower the signal
In short: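 Fluorescence of labelled reporter cDNA fragments, resolved by capillary electrophoresis, gives mRNA induction in transfected HepG2 cells treated for 24 h; DMSO serves as negative control and baseline.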

[9] = target: Paired box protein Pax-6 (Homo sapiens) (UniProt P26367); experiment: ATG_Pax6_CIS: Attagene CIS-FACTORIAL HepG2 Assay for human Paired Box 6 (PAX6) (AID 2282956); details: HepG2 CIS-FACTORIAL PAX6 reporter transcription, RNA readout; actives raise or lower the signal
Sequence of Paired box protein Pax-6 (Homo sapiens) (P26367 whole entry, looked up): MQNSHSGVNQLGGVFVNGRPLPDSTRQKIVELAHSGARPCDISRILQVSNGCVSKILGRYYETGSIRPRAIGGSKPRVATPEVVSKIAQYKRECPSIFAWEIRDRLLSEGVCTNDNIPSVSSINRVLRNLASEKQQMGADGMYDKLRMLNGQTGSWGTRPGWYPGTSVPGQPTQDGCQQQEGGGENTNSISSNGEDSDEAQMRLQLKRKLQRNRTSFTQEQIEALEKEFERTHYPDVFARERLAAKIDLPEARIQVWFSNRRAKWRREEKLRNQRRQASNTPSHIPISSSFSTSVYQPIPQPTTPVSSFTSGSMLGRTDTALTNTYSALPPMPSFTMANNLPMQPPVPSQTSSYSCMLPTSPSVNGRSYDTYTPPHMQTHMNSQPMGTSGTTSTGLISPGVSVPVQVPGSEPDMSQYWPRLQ
In short: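 Read-out is reporter transcript level, measured by RT-PCR with fluorescent primer extension and capillary electrophoresis after 24 h dosing of transfected HepG2 cells. Activity in either direction fitted relative to DMSO control.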

[10] = ATG_PXRE_CIS: Attagene CIS-FACTORIAL HepG2 Assay for human Pregnane X Receptor Element (PXRE) (AID 2282957); details: HepG2 Attagene CIS-FACTORIAL PXRE reporter, mRNA; actives raise or lower the signal
In short: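 After a 24 h chemical incubation, total RNA from transfected HepG2 cells was reverse-transcribed and reporter cDNA amplified, FAM-labeled, HpaI-digested and sized by capillary electrophoresis. DMSO served as baseline for bidirectional curve fitting.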

[11] = ATG_RORE_CIS: Attagene CIS-FACTORIAL HepG2 Assay for human RAR-related Orphan Receptor Element (RORE) (AID 2282959); details: HepG2 Attagene cis-factorial RORE reporter, mRNA; actives raise or lower the signal
In short: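 Cells were HepG2 carrying transfected cis-regulated reporter constructs, dosed for 24 hours. Total RNA was reverse-transcribed and reporter cDNA amplified, fluorescently labeled and sized by capillary electrophoresis. Activity was fitted bidirectionally relative to DMSO.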

[12] = ATG_Sox_CIS: Attagene CIS-FACTORIAL HepG2 Assay for human SRY-box transcription factor (SOX) (AID 2282960); details: HepG2 Attagene cis-factorial SOX reporter, mRNA; actives raise or lower the signal
In short: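 Transient MRTU transfection of HepG2; 24 h compound incubation; TriZol RNA, oligo(dT) RT, PCR, 6-FAM primer extension, HpaI cut, CE. Bidirectional fit, DMSO = baseline.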

[13] = target: Transcription factor Sp1 (Homo sapiens) (UniProt P08047); experiment: ATG_Sp1_CIS: Attagene CIS-FACTORIAL HepG2 Assay for human Specificity Protein 1 (Sp1) (AID 2282961); details: HepG2 Sp1 cis-reporter transcription, actives raise or lower the signal
Sequence of Transcription factor Sp1 (Homo sapiens) (P08047 whole entry, looked up): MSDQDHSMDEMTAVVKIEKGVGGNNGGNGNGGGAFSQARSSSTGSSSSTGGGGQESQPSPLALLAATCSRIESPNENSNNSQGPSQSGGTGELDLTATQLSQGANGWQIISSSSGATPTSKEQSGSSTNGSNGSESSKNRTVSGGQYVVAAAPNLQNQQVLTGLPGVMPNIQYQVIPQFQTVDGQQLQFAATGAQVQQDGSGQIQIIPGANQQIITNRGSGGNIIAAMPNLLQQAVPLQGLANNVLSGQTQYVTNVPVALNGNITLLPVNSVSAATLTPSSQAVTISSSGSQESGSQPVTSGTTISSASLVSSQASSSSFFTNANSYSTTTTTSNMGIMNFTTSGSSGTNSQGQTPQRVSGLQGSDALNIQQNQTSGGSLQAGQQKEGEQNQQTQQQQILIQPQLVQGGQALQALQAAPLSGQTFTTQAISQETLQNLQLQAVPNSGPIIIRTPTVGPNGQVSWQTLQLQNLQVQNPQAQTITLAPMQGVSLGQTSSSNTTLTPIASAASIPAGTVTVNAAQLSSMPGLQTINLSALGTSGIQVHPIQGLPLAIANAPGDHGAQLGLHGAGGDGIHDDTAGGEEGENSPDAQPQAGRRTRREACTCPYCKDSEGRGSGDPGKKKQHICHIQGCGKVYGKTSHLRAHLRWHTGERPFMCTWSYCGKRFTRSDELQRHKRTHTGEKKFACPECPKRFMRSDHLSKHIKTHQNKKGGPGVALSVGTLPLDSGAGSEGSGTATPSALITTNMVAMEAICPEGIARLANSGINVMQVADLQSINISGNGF
In short: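 Endogenous Sp1 activity was gauged in human liver HepG2 cells bearing transfected reporter units under a cis-regulating promoter. After 24 h dosing, reporter mRNA was quantified by RT-PCR with capillary electrophoresis, and activity fitted bidirectionally versus DMSO.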

[14] = ATG_SREBP_CIS: Attagene CIS-FACTORIAL HepG2 Assay for human Sterol Regulatory Element Binding (SREBP) (AID 2282962); details: HepG2 Attagene cis-factorial SREBP reporter, mRNA; actives raise or lower the signal
In short: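 Endogenous SREBP activity read as cis-element-driven reporter transcript in transiently transfected HepG2, 24 h post-dosing; quantified via RT-PCR plus capillary electrophoresis of fluorescent fragments. Gain or loss of signal fitted relative to DMSO baseline.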

[15] = target: Signal transducer and activator of transcription 3 (Homo sapiens) (UniProt P40763); experiment: ATG_STAT3_CIS: Attagene CIS-FACTORIAL HepG2 Assay for human Signal Transducer and Activator of Transcription 3 (STAT3) (AID 2282963); details: HepG2, Attagene cis-factorial STAT3 reporter transcription; actives raise or lower the signal
Sequence of Signal transducer and activator of transcription 3 (Homo sapiens) (P40763 whole entry, looked up): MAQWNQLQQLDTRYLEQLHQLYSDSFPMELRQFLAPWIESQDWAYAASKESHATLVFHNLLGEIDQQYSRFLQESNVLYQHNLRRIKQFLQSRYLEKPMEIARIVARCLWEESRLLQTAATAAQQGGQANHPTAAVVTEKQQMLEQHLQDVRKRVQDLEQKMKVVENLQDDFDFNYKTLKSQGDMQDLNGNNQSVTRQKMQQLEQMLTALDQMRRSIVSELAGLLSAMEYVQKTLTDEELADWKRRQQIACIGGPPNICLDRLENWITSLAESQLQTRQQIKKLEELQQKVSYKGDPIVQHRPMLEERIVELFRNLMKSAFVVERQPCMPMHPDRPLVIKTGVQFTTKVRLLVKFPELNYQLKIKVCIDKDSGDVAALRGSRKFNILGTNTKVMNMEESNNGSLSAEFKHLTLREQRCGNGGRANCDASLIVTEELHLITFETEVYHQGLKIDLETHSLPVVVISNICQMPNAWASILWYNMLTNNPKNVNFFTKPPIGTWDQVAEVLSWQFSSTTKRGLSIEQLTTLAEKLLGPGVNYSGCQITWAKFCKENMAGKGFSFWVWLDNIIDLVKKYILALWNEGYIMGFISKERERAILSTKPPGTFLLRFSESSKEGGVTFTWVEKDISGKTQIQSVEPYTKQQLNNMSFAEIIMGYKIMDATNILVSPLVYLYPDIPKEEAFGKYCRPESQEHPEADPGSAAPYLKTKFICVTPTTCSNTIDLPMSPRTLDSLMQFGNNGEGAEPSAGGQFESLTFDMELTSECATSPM
In short: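 Uses human liver HepG2 transiently carrying cis-regulated reporter transcription units. Following 24 h dosing, reporter mRNA induction was detected by RT-PCR and capillary electrophoresis, analysed bidirectionally versus DMSO.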

[16] = ATG_TA_CIS: Attagene CIS-FACTORIAL HepG2 Assay for human TA Basal Promoter (AID 2282964); details: HepG2 Attagene CIS-factorial TA basal promoter reporter; actives raise or lower the signal
In short: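 Transfected HepG2, 24 h compound exposure; RNA → RT-PCR → FAM primer extension → HpaI cut → CE fluorescence. Gain/loss-of-signal fitted against DMSO negative control. Background-control readout.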

[17] = ATG_TCF_b_cat_CIS: Attagene CIS-FACTORIAL HepG2 Assay for human T-Cell-Factor with beta-catenin (TCF/b-cat) (AID 2282965); details: HepG2 TCF/beta-catenin cis-reporter transcription, actives raise or lower the signal
In short: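 In this cis-format system, transfected HepG2 cells report endogenous transcription factor activity. Readout after 24 h exposure is reporter transcript abundance from RT-PCR and capillary electrophoresis, analysed for gain or loss of signal versus DMSO.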

[18] = ATG_TAL_CIS: Attagene CIS-FACTORIAL HepG2 Assay for human TAL Basal Promoter (AID 2282966); details: HepG2 Attagene cis-factorial TAL promoter reporter; actives raise or lower the signal;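 also: background control endpoint measuring basal TAL promoter reporter mRNA not a specific factor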
In short: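 Basal-promoter background-control endpoint from a multiplexed HepG2 reporter panel. Cells were exposed 24 h, then reporter mRNA was read by RT-PCR/CE fluorescence and fitted in both directions relative to DMSO.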

Measured: outcome

O=C(O)Cc1ccccc1
inactive: all assays above

O=[N+]([O-])c1ccc(O)c([N+](=O)[O-])c1
inactive: all assays above
